{"source": "PubChem BioAssay AID504885", "about": "(Johns Hopkins Ion Channel Center, 2011)", "note": "A number with no mark means an inactive call.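 Rule for the calls: active = TRPC6 cation channel blocked by over 30% at any dose tested, plus a fitted dose response curve; inactive = the rest.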", "data": [{"target": "Short transient receptor potential channel 6 (Mus musculus) (UniProt Q61143)", "sequence (Q61143 whole entry, looked up)": "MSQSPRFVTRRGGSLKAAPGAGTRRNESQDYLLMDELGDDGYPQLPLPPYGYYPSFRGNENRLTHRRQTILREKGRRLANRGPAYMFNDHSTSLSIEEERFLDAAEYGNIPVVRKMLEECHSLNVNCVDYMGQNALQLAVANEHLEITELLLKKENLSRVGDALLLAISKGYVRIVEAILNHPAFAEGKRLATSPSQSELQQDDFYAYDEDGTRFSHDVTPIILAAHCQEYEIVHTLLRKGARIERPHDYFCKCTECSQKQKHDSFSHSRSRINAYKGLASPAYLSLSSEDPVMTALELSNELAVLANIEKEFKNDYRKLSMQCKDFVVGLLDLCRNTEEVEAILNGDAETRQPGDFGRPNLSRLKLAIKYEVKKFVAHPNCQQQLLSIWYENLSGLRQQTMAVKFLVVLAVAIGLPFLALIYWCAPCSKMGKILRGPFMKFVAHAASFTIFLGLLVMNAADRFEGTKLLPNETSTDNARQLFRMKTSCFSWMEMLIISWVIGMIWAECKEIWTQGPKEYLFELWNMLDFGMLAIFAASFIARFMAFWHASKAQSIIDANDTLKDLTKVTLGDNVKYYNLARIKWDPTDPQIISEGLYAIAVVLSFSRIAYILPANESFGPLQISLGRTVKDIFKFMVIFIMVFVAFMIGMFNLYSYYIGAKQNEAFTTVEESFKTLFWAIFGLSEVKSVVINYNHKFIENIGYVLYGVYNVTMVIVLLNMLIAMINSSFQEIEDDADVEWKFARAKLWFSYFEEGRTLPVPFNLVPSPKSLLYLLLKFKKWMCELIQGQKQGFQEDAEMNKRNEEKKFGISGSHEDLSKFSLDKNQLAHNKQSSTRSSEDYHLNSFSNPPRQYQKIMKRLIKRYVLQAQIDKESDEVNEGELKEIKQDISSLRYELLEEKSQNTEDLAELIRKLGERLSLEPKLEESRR", "assay": "potency of TRPC6 cation channel blockers – HEK293 cells, membrane potential dye, set 2, SAR follow-up (AID 504885)", "settings": "acetylcholine-stimulated; series mostly up to 20 µM; fluorescence ratio, lower = inhibition: at the top concentration", "values": [{"compound": "CSCc1cc(N2CCOCC2)nc(-c2ccccn2)n1", "fluorescence ratio, lower = inhibition": 22}, {"compound": "Cc1ccccc1CN1CCN(Cc2ccc3nsnc3c2)CC1CCO", "note": "(stereo not given)", "fluorescence ratio, lower = inhibition": 17.6}, {"compound": "CC(C)CN1CCN(Cc2ccc3nsnc3c2)CC1CCO", "note": "(stereo not given)", "fluorescence ratio, lower = inhibition": 17.5}, {"compound": "CN1CCC(N2CCN(Cc3ccc4nsnc4c3)CC2CCO)CC1", "note": "(stereo not given)", "fluorescence ratio, lower = inhibition": 24.3}, {"compound": "Clc1ccc(SCc2cc(N3CCCCC3)nc(-c3ccccn3)n2)cc1", "fluorescence ratio, lower = inhibition": 19.2}, {"compound": "Cc1ccc(C)c(N2CCN(C(=O)c3ccc4nsnc4c3)CC2)c1", "fluorescence ratio, lower = inhibition": 18.7}, {"compound": "Cc1cccc(CN2CCN(Cc3ccc4nsnc4c3)CC2CCO)n1", "note": "(stereo not given)", "fluorescence ratio, lower = inhibition": 20.3}, {"compound": "CC(C)N1CCC(N2CCN(Cc3ccc4nsnc4c3)CC2CCO)CC1", "note": "(stereo not given)", "fluorescence ratio, lower = inhibition": 22}, {"compound": "CC(C)CCN1CCN(Cc2ccc3nsnc3c2)CC1CCO", "note": "(stereo not given)", "fluorescence ratio, lower = inhibition": 16.6}, {"compound": "CC(C)N1CCN(Cc2ccc3nsnc3c2)CC1CCO", "note": "(stereo not given)", "fluorescence ratio, lower = inhibition": 20.9}, {"compound": "OCCC1CN(Cc2ccc3nsnc3c2)CCN1CCCc1ccccc1", "note": "(stereo not given)", "fluorescence ratio, lower = inhibition": 12.4}, {"compound": "O=S(=O)(Cc1cc(N2CCOCC2)nc(-c2ccccn2)n1)c1ccccc1", "fluorescence ratio, lower = inhibition": 21.7}, {"compound": "O=S(=O)(Cc1cc(N2CCN(c3ccccc3)CC2)nc(-c2ccccn2)n1)c1ccccc1", "fluorescence ratio, lower = inhibition": 24}, {"compound": "CN1CCN(Cc2ccc3nsnc3c2)CC1CCO", "note": "(stereo not given)", "fluorescence ratio, lower = inhibition": 23.7}, {"compound": "CSCc1cc(N(C)c2ccccc2)nc(-c2ccccn2)n1", "fluorescence ratio, lower = inhibition": 17.8}]}]}
